# This is a sample that favours compounds with a hit; in the whole collection about 32% have one here.
# CYP2C9 act = activators of human CYP2C9. AID 1024. recombinant CYP2C9, luciferin-H conversion, luminescence; hits give high values; factor 1 = untreated enzyme, 0 = blocked. hit rate 1.4% among 96,000. activation factor at 5 µM. P11712;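 active = activation factor of 2 or more for CYP2C9 at a 5 µM dose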;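 note: 0 = sulfaphenazole-blocked wells and 1 = vehicle-only wells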
# Target sequence (P11712 whole entry, looked up): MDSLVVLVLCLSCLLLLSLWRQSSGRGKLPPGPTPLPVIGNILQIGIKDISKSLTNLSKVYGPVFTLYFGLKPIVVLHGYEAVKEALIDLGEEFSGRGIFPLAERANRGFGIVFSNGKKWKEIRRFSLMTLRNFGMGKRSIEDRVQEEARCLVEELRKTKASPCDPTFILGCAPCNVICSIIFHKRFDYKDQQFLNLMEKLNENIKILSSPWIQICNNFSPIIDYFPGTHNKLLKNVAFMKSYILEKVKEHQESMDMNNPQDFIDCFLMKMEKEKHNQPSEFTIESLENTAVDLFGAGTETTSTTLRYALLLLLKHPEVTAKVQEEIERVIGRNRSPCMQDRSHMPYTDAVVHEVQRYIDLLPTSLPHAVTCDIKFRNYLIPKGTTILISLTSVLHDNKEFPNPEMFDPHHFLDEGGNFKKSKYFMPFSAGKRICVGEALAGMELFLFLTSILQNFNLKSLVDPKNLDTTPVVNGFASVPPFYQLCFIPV
# PostGolgi yeast = growth inhibition of a yeast mutant, post-Golgi transport screen; post-Golgi transport phenotypic cell assay; inhibition, % at 10 µM; hit rate 0.9% among 98,000;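 note: yeast cells grown in 1536-well plates; yeast grown about 18 h at 30C before absorbance read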
# CYP2C19 act = cytochrome P450 2C19 (human) activation | P33261 | recombinant CYP2C19, luciferin-H EGE luminescence; hits give high values; 0 = fully inhibited enzyme, 1 = untreated enzyme | activation factor at 5 µM | 96,000 tested, under 10 active;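 active = activation factor of at least 2 at 5 µM in the primary screen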;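 note: 0 = wells with 2.5 mM tranylcypromine and 1 = vehicle-only wells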
# CYP2C19 inhib = blocks human cytochrome P450 2C19; P33261; CYP2C19 Supersomes, luciferin-H EGE luminescence, 30 min; inhibition, % at 5 µM; hit rate 21% among 96,000; AID 778;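 active = CYP2C19 inhibition above a set limit at 5 µM in the primary screen, cut at about 50% in these data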;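 note: plate controls were negative control wells for no effect and 2.5 mM tranylcypromine positive control for full effect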
# PostGolgi ctrl = yeast control strain growth, post-Golgi counter-screen; inhibition, % at 10 µM; efflux-deficient yeast background strain, growth absorbance A615, 16 h; hit rate 5% among 98,000
# CYP2C9 inhib = inhibitors of human CYP2C9. P11712. CYP2C9 Supersomes, luciferin-H conversion, luminescence. inhibition, % at 5 µM. hit rate 20% among 96,000;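 active = blocking of liver enzyme CYP2C9 beyond about 50% at 5 µM, limit read from the data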
# Numbers without * were called inactive; x = no result shown. Cut-off read from the data, not from the text of the source, unless noted: active = inhibition above about 30%; inactive = the rest.
SMILES,CYP2C9 act,PostGolgi yeast,CYP2C19 act,CYP2C19 inhib,PostGolgi ctrl,CYP2C9 inhib
CN(C)CCNC(=O)COc1cccc(Cl)c1,0.4,-9,0.3,72*,0,56*
Cn1c(=O)c2c(nc(SCCCO)n2Cc2ccccc2Cl)n(C)c1=O,0.5,5,0.7,34,4,54*
CC(Oc1ccc(NC(=O)c2ccco2)cc1)C(=O)N1c2ccccc2CC1C (stereo not drawn),0.5,17,0.7,33,25,51*
Cc1cccc(NC(=O)c2ccc(N(C)C3CCCCC3)c([N+](=O)[O-])c2)n1,0.8,-5,1,3,16,20
CC(C)(C)S(=O)c1cccs1 (stereo not drawn),1,-2,1,4,9,3
Clc1ccc(Sc2oc(/C=N/n3cnnc3)cc2Br)cc1,0.9,4,0.1,91*,47*,5
S=c1oc(-c2ccncc2)nn1CCc1ccncc1,0.1,1,0,99*,3,85*
O=C(NC1CC2CCCC(C1)N2Cc1ccco1)NC12CC3CC(CC(C3)C1)C2 (stereo not drawn),1.1,-4,1.2,-20,8,-5
O=C(CSc1nc2ccccc2c(=O)n1Cc1ccco1)c1ccc(F)cc1,0.5,0,0.9,8,23,52*
COc1ccc(CNc2ccc3cn[nH]c3c2)c(OC)c1OC,0.1,-5,0,98*,-1,86*
O=C1CC(Sc2nnc(-c3ccccc3)o2)C(=O)N1c1ccccc1 (stereo not drawn),0.9,-2,0.9,13,-7,12
COC(=O)Oc1ccc(/C=N/NC(=O)CSCc2ccccc2Br)cc1OC,0.3,5,0.4,56*,12,67*
CN(C1CCCCC1)S(=O)(=O)c1ccc(S(=O)(=O)N2CCN(C(=O)c3ccccc3F)CC2)cc1,1,2,0.9,8,14,4
CCn1c(COc2ccc(Cl)cc2)nnc1SCC(=O)Nc1ccc2c(c1)OCO2,0.8,-5,0.9,6,-1,19
CCN(CC)c1ccc(C=N/C(C#N)=C(\N)C#N)cc1,0.9,5,0.8,19,7,6
Cc1ccnc(NC(=O)CCCOc2cc(=O)n(C)c3ccccc23)c1,1.3,-1,1,1,6,-33
Cc1ccc(NC(=S)N2CCC(c3nc4ccccc4s3)CC2)cc1,0.4,1,0.7,32,10,57*
CCCC1Cc2nc(N3CCCCC3)c(C#N)cc2CO1 (stereo not drawn),0.1,-5,0.3,73*,11,86*
CC(C)(C)n1nnnc1C(c1cccs1)N1CCN(c2ccccc2)CC1 (stereo not drawn),0.2,8,0.9,10,36*,79*
Cc1ccc(-c2noc(C3CCCN(S(=O)(=O)c4ccc(S(=O)(=O)N(C)C)cc4)C3)n2)o1 (stereo not drawn),0.2,-3,0.8,21,6,82*
COc1ccccc1NC(=O)CN1CCN(CC(=O)Nc2ccc(OCc3ccccc3)cc2)CC1,0.2,-3,0.1,87*,51*,79*
C=CCNC(=O)c1ccccc1NS(=O)(=O)c1ccc(SC)cc1,0.6,-6,0,97*,5,41
COc1ccc(NC(=O)CCCNS(=O)(=O)c2cccs2)cc1,0.5,-2,0.3,72*,6,50
Cc1ccc(C(CC(=O)O)C2CCOC(C)(C)C2)cc1 (stereo not drawn),1.1,8,1,-3,5,-15
COC(=O)c1[nH]c2ccc(F)cc2c1NC(=O)CCN1CCN(Cc2ccc3c(c2)OCO3)CC1,1.1,13,1,0,6,-11
SMILES,CYP2C9 act,PostGolgi yeast,CYP2C19 act,CYP2C19 inhib,PostGolgi ctrl,CYP2C9 inhib
S=C(NCc1cccnc1)Nc1cccc(Cl)c1,0.3,0,0.3,73*,1,66*
CC(C)CC(NC(=O)c1ccco1)C(=O)Nc1ccc2c(c1)OCCO2 (stereo not drawn),0.9,-10,0.8,18,-5,14
CCOC(=O)/C(C(N)=NC(C)C)=C(\O)c1ccccc1,x,2,x,x,4,x
O=C(CCSCCC(=O)NCCN1CCOCC1)NCCN1CCOCC1,0.2,0,1.1,-7,-1,84*
CSC1=NCCN1C(=O)COc1ccccc1,1.1,-6,1.1,-6,2,-11
O=C(O)CCCc1nc(-c2ccccc2)no1,1,-2,1,-4,-1,-4
COc1cccc(N(CC(=O)Nc2ccc3c(c2)OCO3)S(=O)(=O)c2ccccc2)c1,0.3,-1,0.9,7,0,71*
CCC(=O)c1ccc(OCC(O)CN2CCN(C(c3ccccc3)c3ccccc3)CC2)cc1 (stereo not drawn),0.3,1,0.5,46,13,67*
CCOc1ccc(NC(=O)Cn2nnc(C(=O)NCCc3ccc(OC)c(OC)c3)c2N)cc1,0.2,0,0.7,32,3,79*
CCc1ccc2[nH]c(=O)c(CN(Cc3ccc4c(c3)OCO4)Cc3nnnn3C3CCCC3)cc2c1,0.4,-2,0.7,30,15,60*
COc1ccc(S(=O)(=O)N2CCC(C(=O)N3CCCC3)CC2)cc1,1.7,-14,0.5,48,6,-67
CCN=C1SC(C(N)=O)CC(=O)N1CC (stereo not drawn),1,3,1.1,-6,8,-3
COCCn1c(SCC(=O)c2ccc(F)cc2)nnc1C(C)C,0.2,-8,0.2,76*,-1,79*
CN(C)S(=O)(=O)c1ccc(C(=O)Nc2ccccn2)cc1,1.1,8,1.1,-14,5,-6
COc1ccc(-c2nnc3n2C(C)(C)Cc2cc(OC)c(OC)cc2-3)cc1,1.6,-5,0.9,13,9,-63
c1ccc(Oc2ccc(-n3cnnn3)cc2)cc1,0.6,-4,0.2,82*,6,43
CCOC(=O)C1=C(CSc2nc(-c3ccccc3)ccc2C#N)OC(N)=C(C#N)C1c1ccccc1 (stereo not drawn),0.1,-14,0.4,59*,9,92*
COc1ccc(-c2nc(CS(=O)CC(=O)NCc3ccco3)c(C)o2)cc1 (stereo not drawn),0.7,-4,0.7,29,-5,33
COc1ccc2nc(SCc3nc(N)nc(Nc4ccccc4)n3)[nH]c2c1,0,-7,0.2,81*,8,98*
CCN(CC)S(=O)(=O)c1cccc(-c2nnc(SCC(=O)c3cc(C)n(C4CC4)c3C)o2)c1,0.3,x,0.4,64*,x,70*
C1CCc2c(nc3nnnn3c2NC2CCCC2)C1,0.8,17,0.9,7,-3,16
Cc1ccc(C(=O)C(OC(=O)COc2ccccc2C)c2ccccc2)cc1 (stereo not drawn),0.6,27,0.5,49,1,39
COc1ccc(NC(=O)c2cc3n(n2)C(C(F)(F)F)CC(c2ccc4c(c2)OCO4)N3)cc1OC (stereo not drawn),x,-18,x,x,15,x
Cc1ccc(S(=O)(=O)NC2=NCCC2)cc1,1.1,4,0.9,7,1,-8
Cc1ccc(N(C(C)C(=O)Nc2ccc3c(c2)OCO3)S(C)(=O)=O)cc1 (stereo not drawn),0.6,11,0.3,67*,7,43

# High-throughput results (PubChem)
